# CYP2C9 activ – human CYP2C9 activators, primary screen, biochemical, luminescence | Cytochrome P450 2C9 (Homo sapiens), P11712 | recombinant CYP2C9, luciferin-H conversion; hits give high values; factor 1 = untreated enzyme, 0 = blocked | activation factor at 5 µM | 96,000 tested, 1.4% active;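 active = activation factor of 2 or more for CYP2C9 at a 5 µM dose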;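 also: 0 = sulfaphenazole-blocked wells and 1 = vehicle-only wells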
# sEH inh – soluble epoxide hydrolase inhibitors, primary screen, biochemical, human sEH; Bifunctional epoxide hydrolase 2 (Homo sapiens), P34913; recombinant human sEH enzymatic activity assay; inhibition, % at 2 µM; 91,000 tested, 0.34% active; in the data active = inhibition above about 80%
# CYP2C19 inhib – blockers of cytochrome P450 2C19 activity – biochemical, luminescence, ADME assay, primary screen. AID 778, 2007. P33261. 96,000 tested, 21% active. CYP2C19 Supersomes, luciferin-H EGE luminescence, 30 min. inhibition, % at 5 µM;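 active = CYP2C19 inhibition above a set limit at 5 µM in the primary screen, cut at about 50% in these data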;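 also: plate controls were negative control wells for no effect and 2.5 mM tranylcypromine positive control for full effect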
# Target sequence (P33261 whole entry, looked up): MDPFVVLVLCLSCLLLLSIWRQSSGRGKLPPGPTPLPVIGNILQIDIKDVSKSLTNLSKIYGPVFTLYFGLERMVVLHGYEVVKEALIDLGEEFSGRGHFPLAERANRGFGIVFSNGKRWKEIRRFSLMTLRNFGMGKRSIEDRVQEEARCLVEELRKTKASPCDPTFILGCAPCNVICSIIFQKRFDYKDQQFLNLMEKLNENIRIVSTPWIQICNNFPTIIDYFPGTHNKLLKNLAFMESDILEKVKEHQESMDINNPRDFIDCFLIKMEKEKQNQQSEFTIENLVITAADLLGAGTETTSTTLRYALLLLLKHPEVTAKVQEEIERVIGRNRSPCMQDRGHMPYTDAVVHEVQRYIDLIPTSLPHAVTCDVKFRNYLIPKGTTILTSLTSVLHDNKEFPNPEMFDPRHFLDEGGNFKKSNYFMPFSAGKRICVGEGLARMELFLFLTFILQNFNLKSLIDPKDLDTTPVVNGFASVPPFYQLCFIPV
# sEH activator – soluble epoxide hydrolase activators, primary screen, biochemical, human sEH. purified human sEH enzymatic activity, activator screen. 91,000 tested, 0.04% active. activation, % at 2 µM. Bifunctional epoxide hydrolase 2 (Homo sapiens), P34913; in the data active = activation above about 37%
# CYP2C9 inhib – blockers of cytochrome P450 2C9 activity – biochemical, luminescence, ADME assay, primary screen; inhibition, % at 5 µM; AID 777, 2007; 96,000 tested, 20% active; CYP2C9 Supersomes, luciferin-H conversion; P11712;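 active = blocking of liver enzyme CYP2C9 beyond about 50% at 5 µM, limit read from the data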
# CYP2C19 act – human CYP2C19 activators, primary screen, biochemical, luminescence; recombinant CYP2C19, luciferin-H EGE luminescence; hits give high values; 0 = fully inhibited enzyme, 1 = untreated enzyme; activation factor at 5 µM; 96,000 tested, under 10 active; AID 1025, 2008;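 active = activation factor of at least 2 at 5 µM in the primary screen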;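 also: 0 = wells with 2.5 mM tranylcypromine and 1 = vehicle-only wells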
# Active calls of the source: *; . = no result given. Most compounds without a hit are left out; they make up all but 27% or so of the library.
SMILES,CYP2C9 activ,sEH inh,CYP2C19 inhib,sEH activator,CYP2C9 inhib,CYP2C19 act
COc1ccc(S(=O)(=O)n2nc(OC(=O)c3c(-c4ccccc4Cl)noc3C)cc2N)cc1,0.1,-10,38,12,94*,0.6
C=Cn1nc(C)c2ccccc2c1=O,1.2,5,-7,-7,-15,1.1
Cc1cc(Oc2ccc(C#N)cc2)nc(NCc2ccccc2)n1,0.9,-18,11,21,9,0.9
CCCn1c(NC(=O)c2cccc(C)c2C)nc2ccccc21,0.8,-4,75*,4,17,0.3
CCc1nnc(NC(=O)CSc2nnc(-c3ccccc3O)n2CC)s1,0.2,20,76*,-17,77*,0.2
O=C(Nc1nccs1)C12CC3CC(C1)CC(C(=O)Nc1nccs1)(C3)C2,0.2,-16,91*,15,81*,0.1
CCOC(=O)C(C(=O)Nc1nc2ccccc2s1)C1CCCCC1 (stereo unspecified),0.1,2,38,1,92*,0.6
O=C(O)c1[nH]c2ccccc2c1NS(=O)(=O)Cc1ccccc1,0.7,34,5,-33,27,1
CCCc1nn2c(=O)c(C(c3cccc(Cl)c3)c3c(O)nc4sc(CCC)nn4c3=O)c(O)nc2s1,0.9,-8,4,11,12,1
CCOCCn1c(CN2CCN(c3cccc(Cl)c3)CC2)nc2c1c(=O)n(C)c(=O)n2C,0.2,-13,50,13,80*,0.5
CCCc1c(C)c2ccccc2[nH]c1=O,1.3,-15,21,11,-29,0.8
COc1ccc(NC(C)=O)c2nc(C)c(C)nc12,0.8,.,-2,.,22,1
CCOc1ccc(NC(C)c2cc(Cl)ccc2O)cc1 (stereo unspecified),0.2,6,62*,-1,79*,0.4
CCOc1cc(S(=O)(=O)NC2CCCC2)ccc1Cl,1.3,4,38,-4,-31,0.6
CCc1c(C)sc(NC(=O)C2CC2c2ccccc2)c1C(N)=O (stereo unspecified),0.8,0,42,-2,22,0.6
Cc1nn(C)c(C)c1S(=O)(=O)Nc1ccc2c(c1)OCO2,1,8,81*,-6,4,0.2
CCOC(=O)c1[nH]c2cc3c(cc2c1NC(=O)CN1CCc2ccccc2C1)OCO3,0.4,-2,68*,0,55*,0.3
COc1ccc(CN2C(=O)C(O)(CC(=O)c3ccc4c(c3)OCO4)c3ccccc32)cc1OC (stereo unspecified),0.9,-2,19,4,9,0.8
Clc1ccccc1-c1nnc2sc(-c3ccncc3)nn12,0.7,-6,80*,4,34,0.2
Cc1ccc(S(=O)(=O)N2CCN(C(=O)CSc3nc4ccccc4o3)C2)cc1,0.6,-4,88*,4,44,0.1
Nc1ccccc1-c1nnn(CC(=O)N2CCCc3ccccc32)n1,.,-7,.,5,.,.
COc1ccc(OC)c(-c2cn(S(=O)(=O)c3ccccc3)nc2N)c1,0.7,6,22,-4,31,0.8
Cc1ccc(N2C(N)=C(C#N)C3(C(=O)N(C)c4ccccc43)C3=C2CC(C)(C)CC3=O)cc1Cl (stereo unspecified),0.5,13,12,-11,54*,0.9
COc1cccc(NC(=O)CSCC(=O)Nc2ccccc2)c1,0.2,1,60*,1,78*,0.4
CSc1cccc(NC(=O)C(C)NS(=O)(=O)c2ccc(F)cc2)c1 (stereo unspecified),1,4,62*,-3,-1,0.4
SMILES,CYP2C9 activ,sEH inh,CYP2C19 inhib,sEH activator,CYP2C9 inhib,CYP2C19 act
O=C(CSc1nc2ccccc2s1)Nn1cnnc1,0,.,76*,.,96*,0.2
CCn1cc(Br)c(C(=O)Nc2ccc(Cl)c(Cl)c2)n1,.,-13,.,17,.,.
CCOC(=O)C1CCCN(C(=O)C(C)Oc2ccc(Cl)cc2Cl)C1 (stereo unspecified),0.5,7,40,-8,51*,0.6
O=C(Cc1c[nH]c2ccccc12)Nc1nc2ccccc2[nH]1,0.4,0,54*,3,58*,0.5
C/C(=N/Oc1nc(C)cc(C)n1)c1ccc(F)cc1,1,24,15,-26,4,0.9
CNc1cc(N2CCCCCC2)ccc1[N+](=O)[O-],0.5,-6,51*,8,47,0.5
CCC(=O)Nc1ccc(S(=O)(=O)NCCc2ccccc2)cc1,0.6,-10,75*,12,35,0.2
O=C1CCCc2c1nn(-c1ccccc1)[n+]2[O-],1,-4,-8,7,2,1.1
CCN1C(=O)/C(=C/N(C(C)=O)c2ccccc2)N(c2ccccc2)C1=S,0,-4,63*,4,95*,0.4
CCOC(=O)c1c(NC(=O)C2CCCO2)sc(C(=O)OC(C)(C)C)c1C (stereo unspecified),0.7,-12,10,14,31,0.9
CCOC(=O)COc1ccc(S(=O)(=O)c2ccc(OCC(=O)OCC)cc2)cc1,0.6,-4,5,0,42,1
Cc1ccsc1CN1CCN(c2ccccn2)CC1,0.3,.,93*,.,70*,0.1
CCOc1ccccc1N1CCN(S(=O)(=O)c2ccc(Cl)s2)CC1,0.5,15,45,-16,46,0.5
O=C(Nc1ccc2c(c1)OCO2)C1CCN(S(=O)(=O)c2cccs2)CC1,0.6,32,29,-31,36,0.7
CCCC(=O)N(c1ccc2oc(=O)sc2c1)S(=O)(=O)c1ccccc1,0.6,19,44,-19,35,0.6
CCSc1nnc(NC(=O)C2CCCCC2)s1,0.7,-9,37,13,27,0.6
Cc1c(Cl)cccc1N(CC(=O)NC1CCCCC1)S(C)(=O)=O,0.3,.,28,.,70*,0.7
CCn1c(-c2cc(-c3cccc(OC)c3)nc3ccccc23)n[nH]c1=S,0.1,-9,-11,11,91*,1.1
CN1CCN(C(=O)Cn2c(=O)oc3cc(S(=O)(=O)NCc4ccccc4)ccc32)CC1,0.5,6,13,-7,50*,0.9
CCOC(=O)c1c(NC(=S)NC(=O)c2cnn(CC)c2)sc2c1CCC(C)C2 (stereo unspecified),0.9,-3,-9,6,5,1.1
Cc1nc2ncnn2c(C)c1Cc1ccccc1Cl,1,-20,87*,18,4,0.1
COc1cc(C2Nc3cc(Cl)c(S(N)(=O)=O)cc3S(=O)(=O)N2)ccc1OCc1ccccc1 (stereo unspecified),0.3,-2,66*,3,70*,0.3

# High-throughput results deposited in PubChem BioAssay by several laboratories.
